Active and inactive are the calls of the source. The calls were made as follows: active = hit-call score of the fitted dose curve at least 0.9, where 1 is the maximum; inactive = score below 0.9.
Assay: APR_HepG2_CellLoss_72hr: Apredica 72-hour HepG2 Assay for Cell Loss (AID 2282915)
Details: high-content imaging
Experimental: APR_HepG2_72hr is a cell-based, multiplexed-readout assay that uses HepG2, a human liver cell line, with measurements taken at 72 hours after chemical dosing in a 384-well plate.APR_HepG2_CellLoss_72hr is one of 10 assay component(s) measured or calculated from the APR_HepG2_72hr assay. It is designed to make measurements of cell number, a form of viability reporter, as detected with fluorescence intensity signals by HCS Fluorescent Imaging technology.Data from the assay component APR_HepG2_CellLoss_72hr was analyzed into 1 assay endpoint. This assay endpoint, APR_HepG2_CellLoss_72hr, was analyzed with bidirectional fitting relative to DMSO as the negative control and baseline of activity. Using a type of viability reporter, measures of all nuclear dna for gain or loss-of-signal activity can be used to understand the viability at the cellular-level. Furthermore, this assay endpoint can be referred to as a secondary readout, because this assay has produced multiple assay endpoints where this one serves a viability function. To generalize the intended target to other relatable targets, this assay endpoint is annotated to the cell cycle intended target family, where the subfamily is proliferation.
Cells were treated with dimethyl sulfoxide (DMSO) as a solvent control at a final concentration of 0.5% v/v or with compounds in DMSO with a resulting final DMSO concentration of 0.5% v/v. Compound treatment was done at concentrations of 0.39, 0.78, 1.56, 3.12, 6.24, 12.5, 25, 50, 100, and 200 uM in duplicate on each plate. Cells were treated with compounds for 1, 24, or 72 hr. Carbonyl […] m-chloro-phenylhydrazone (CCCP) and taxol were used as positive controls for mitochondrial function and cytoskeletal stability, respectively; DMSO served as the negative control for this experiment. Cells were fixed by the direct addition of 50 uL formaldehyde in Hank's Balanced Salt Solution (HBSS) to a final concentration of 3.7%. After incubation in the fixation medium for 30 min at room temperature (293-298 K), cells were rinsed twice with HBSS and treated with cell permeabilization buffer (16 uL of 0.5% Triton X-100) for 10 min at room temperature (293-298 K) before labeling. For mitochondrial membrane potential and mitochondrial measurements, pre-fixed cells were incubated with 50 uL of MitoTracker Red CMXRos (Invitrogen) at a concentration of 250 nM for 30 min before fixation. In the remaining cases, post-fixed cells were labeled by incubation with a multiplexed mixture of primary antibodies in HBSS for 60 min at room temperature (293-298 K) to detect immunoreactivity of c-Jun (1:500), phospho-histone H3 (1:100), phospho-histone H2A.x (1:200), p53 (1:400), alpha-tubulin (1:200) and Hoechst 33342 (2 ug/mL). Cells were labeled for multiplexed imaging on two separate plates: a) Hoechst 33342, MitoTracker Red, phospho-histone H3, and alpha-tubulin, and b) Hoechst 33342, phospho-histone H2A.x, and c-Jun. A final rinse with HBSS (50 uL) was performed before analysis. The primary and secondary antibodies for the proteins were phospho-histone H3 (rabbit anti-phospho-histone H3 and FITC-donkey anti-rabbit IgG), phospho-histone H2A.x (mouse anti-phospho-histone H2A.x and FITC-donkey anti-mouse IgG), c-Jun (rabbit anti-phospho-c-Jun and Cy3-donkey anti-rabbit IgG), p53 (sheep anti-p53 and Cy5-donkey anti-sheep IgG), alpha-tubulin (mouse anti-alpha-tubulin and Cy5-donkey anti-mouse IgG). These antibodies are available as the CellCiphr HepG2 assay kit (Millipore).Digital images of each well were captured using a Cellomics ArrayScan VTI (Thermo Scientific Cellomics) (0.8 NA objective, 0.63x optical coupler, and XF-93 filter set) at 20x magnification. The images were acquired using the autofocus feature of the ArrayScan instrument, which entails the following steps. First, the camera focuses on channel 1 (Hoechst 33342), where nuclei are identified. Second, a Z offset of 1 um is used for capturing mitochondria (MitoTracker Red). […]

AC50, active:
CCCCCCCCOc1ccc(C(=O)c2ccccc2)c(O)c1 91.6 µM
CC1(C)NC(=O)N(c2ccc([N+](=O)[O-])c(C(F)(F)F)c2)C1=O 38.6 µM
Cc1cc2c(cc1C(F)(F)F)N(C(=O)Nc1ccc(Oc3cccnc3C)nc1)CC2 9.35 µM
CC(O)CC(C)(C)O (stereo not given) 70.6 µM
NCc1cccc(C2CCN(C(=O)c3ccc(C#Cc4ccccc4F)o3)CC2)c1 15.5 µM
Cc1c2ccccc2c(C)c2c1ccc1ccccc12 40.3 µM
Cc1occc1C(=O)Nc1ccc(C(=O)N2CCC(F)(F)/C(=C\C(=O)N3CCC(N4CCCCC4)CC3)c3ccccc32)cc1 12.3 µM
CCCCCCCCOC(=O)c1cc(O)c(O)c(O)c1 63.2 µM
COc1ccc2cc(S(=O)(=O)N[C@H](CC(=O)N[C@H](Cc3ccc(CN4[C@H](C)CCC[C@@H]4C)cc3)C(=O)N(C)C(C)C)c3ccc4c(c3)OCO4)ccc2c1 25.3 µM
CCOC(=O)O[C@H](C)OC(=O)c1ccc2c(c1)cc(C(=O)NC1CCN(C(C)C)CC1)n2Cc1cc(-c2ccc(Cl)s2)on1 8.32 µM
COc1cccc([C@H](O)C2CCN(CCc3ccc(F)cc3)CC2)c1OC 105 µM
CC(=O)N1CCN(c2ccc(OC[C@H]3CO[C@](Cn4ccnc4)(c4ccc(Cl)cc4Cl)O3)cc2)CC1 23.5 µM
CC[C@H](NC(=O)c1cc(F)ccc1NS(=O)(=O)c1cccc2cccnc12)c1ccccc1 78.4 µM
CO[C@H]1/C=C/O[C@@]2(C)Oc3c(C)c(O)c4c(O)c(c(/C=N/N5CCN(C)CC5)c(O)c4c3C2=O)NC(=O)/C(C)=C\C=C\[C@H](C)[C@H](O)[C@@H](C)[C@@H](O)[C@@H](C)[C@H](OC(C)=O)[C@@H]1C 45.2 µM
C[C@]12CC[C@@H]3c4ccc(O)cc4CC[C@H]3[C@@H]1CC[C@H]2O 75.6 µM
Cc1cc(F)ccc1-c1cc(N2CC[C@@H](O)[C@H]2CO)ncc1N(C)C(=O)C(C)(C)c1cc(C(F)(F)F)cc(C(F)(F)F)c1 64.7 µM
CCCCCCCCCCCC[N+](C)(C)C 41.7 µM
OC12N=C(c3ccccc3)SC1Cc1cc(Cl)ccc12 (stereo not given) 67.5 µM
CC(C)(c1cc(Br)c(O)c(Br)c1)c1cc(Br)c(O)c(Br)c1 56.7 µM
O=C(Nc1ccc(Cl)cc1)Nc1ccc(Cl)c(Cl)c1 5.54 µM
CN(C)C(=O)C1(N2CCCCC2)CCN(CC[C@@]2(c3ccc(Cl)c(Cl)c3)CN(C(=O)c3ccccc3)CCO2)CC1 11.4 µM

outcome, inactive:
CCO[Si](CCCNC(N)=O)(OCC)OCC
Cc1cccc2ccccc12
O=C=NCCCCCCN=C=O
O=C1CCC(C2CCCCC2)CC1
O=C(O)c1ccccc1C(=O)OCc1ccccc1
O=C(OCCCCCCOC(=O)c1ccccc1)c1ccccc1
Oc1ccc2ccccc2c1
Cc1ncc(CO)c(CO)c1O
COCC(C)OCC(C)OCC(C)O (stereo not given)
O=CCCCC=O
OCCO
CCCCCCCCCCCCO
Oc1ccccc1
CC[C@@H]1C[C@H](N(Cc2cc(C(F)(F)F)cc(C(F)(F)F)c2)C(C)=O)c2cc(C(F)(F)F)ccc2N1C(=O)OC(C)C
Cc1ccc2oc(CN(Cc3ccccc3)C(=O)Nc3c(F)cc(F)cc3F)c(-c3ccc(Cl)cc3)c2c1
CCN(Cc1cccc(S(=O)(=O)O)c1)c1ccc(C(=C2C=CC(=[N+](CC)Cc3cccc(S(=O)(=O)O)c3)C=C2)c2ccccc2S(=O)(=O)[O-])cc1
O=c1ccc2ccccc2o1
CC1=CC(=O)/C(=C(/C)O)C(=O)O1
Cc1ccc(C(C)C)cc1

Reference: PubChem BioAssay (EPA / NIEHS)
